# According to PubChem BioAssay AID492962 (National Center for Advancing Translational Sciences (NCATS), 2010):
# Calls of active or inactive are those of the source. How the calls were made is not given here.
# Assay: Mouse Th1 T cell differentiation assay for inhibitors of ROR gamma transcriptional activity
# Settings: mouse naive CD4 T cells, Th1 IFN-g flow cytometry; activity: at 30 µM, active compounds read high unless noted; outcome: at 3 µM unless noted
# Source text: NIH Molecular Libraries Probe Production Network [MLPCN] NIH Chemical Genomics Center [NCGC] MLPCN Grant: R03 DA026211-01 Assay Provider: Dan Littman, New York University Keywords: NIH Roadmap, MLPCN, MLI, MLSMR, qHTS, NCGC, qHTS, nuclear hormone receptor, retinoic acid-related orphan receptor, ROR gamma Assay Overview: The retinoic acid-related orphan receptor (ROR) gamma is a transcription factor that has a central role in the differentiation of Th17 cells, a subset of T helper cells that secrete the inflammatory cytokines IL-17a, IL-17f, and IL-22. Th17 cells have been implicated in graft versus host disease, autoimmune disease and asthma. ROR gamma is induced in naive T helper cells in the presence of TGF-beta combined with IL-6, IL-21, or IL-23, and thereafter directs the expression of the Th17 lineage cytokines. To confirm the selectivity of ROR gamma inhibitors, compounds with strong inhibitory activities on Th17 cells were tested in a mouse Th1 T cell differentiation assay. T cells differentiate into Th1 cells in the presence of IL-12 and IL-2. […] Th1 differentiation was tracked by the induction of interferon gamma (IFN-g) expression as measured by an anti-IFN-g antibody using flow cytometry.
# Assay Protocol Summary: Cells from lymph nodes and spleens derived from six to eight week old IL17a-GFP mice (Biocytogen LLC) were used for T cell purification. B220- cells were isolated on an autoMACS Pro with bead depletion of B220+ cells (Miltenyi). Naive CD4+ T cell were further purified as TCRb+CD8- DAPI- CD19- CD4+CD25- CD62L+CD44low/Int by cell sorting on a FACSAria (BD). Cells were cultivated in an incubator at 37 C and 5% CO2 in RPMI 1640 medium (Invitrogen) supplemented with 10% (vol/vol) heat-inactivated FBS (Hyclone), penicillin-streptomycin, 2 mM glutamine and 0.1 mM nonessential amino acids. Cells were seeded on day 0 at a density of 0.4E5 cells per ml in 96-well plates coated with anti-CD3e (5 ug/ml) and anti-CD28 (10 ug/ml). Cells were cultured for 4~5 days in Th1 [IL-12 (10 ng/ml), IL-2 (100 U/ml), anti-IL-4] condition. […]
Structure (SMILES),outcome,activity
COc1cc(O)c(C(CC(=O)N2CC(C)CC(C)C2)c2ccc3c(c2)OCO3)c(OC)c1 (stereo not drawn),inactive,–
COc1cc(O)c(C(CC(=O)N2CCCC(C)C2)c2ccccc2OC)c(OC)c1 (stereo not drawn),–,46.1% (inactive)
CC1CCCN(C(=O)CC(c2ccc3c(c2)OCO3)c2ccc3ccccc3c2O)C1 (stereo not drawn),–,"32.5% [at 25 µM, active compounds read high] (inactive)"
